{
  "source": "PubChem BioAssay (NCATS)",
  "note": "Several values for one entry are separate records, joined by “and”; a condition that tells them apart may be missing. Equal values may be shown once. Inconclusive results are not listed. A number with no mark means an inactive call. Activity calls are given as the source filed them. The call rests on the fitted dose curve; in most records, active means well fitted curve in the direction sought with a large enough effect in the repeat runs; inconclusive means weak or mixed curves; inactive means no such curve, though single readings can be large; an effect the other way counts as inactive or inconclusive. Further: nearly all actives have a fitted effect of over 55% in size. On the % scale 0 is the no-effect control and ±100 the full control effect; potency means the concentration at half of the fitted maximal effect.",
  "data": [
    {"target": "Cytochrome P450 2D6 (Homo sapiens) (UniProt P10635)", "sequence (P10635 whole entry, looked up)": "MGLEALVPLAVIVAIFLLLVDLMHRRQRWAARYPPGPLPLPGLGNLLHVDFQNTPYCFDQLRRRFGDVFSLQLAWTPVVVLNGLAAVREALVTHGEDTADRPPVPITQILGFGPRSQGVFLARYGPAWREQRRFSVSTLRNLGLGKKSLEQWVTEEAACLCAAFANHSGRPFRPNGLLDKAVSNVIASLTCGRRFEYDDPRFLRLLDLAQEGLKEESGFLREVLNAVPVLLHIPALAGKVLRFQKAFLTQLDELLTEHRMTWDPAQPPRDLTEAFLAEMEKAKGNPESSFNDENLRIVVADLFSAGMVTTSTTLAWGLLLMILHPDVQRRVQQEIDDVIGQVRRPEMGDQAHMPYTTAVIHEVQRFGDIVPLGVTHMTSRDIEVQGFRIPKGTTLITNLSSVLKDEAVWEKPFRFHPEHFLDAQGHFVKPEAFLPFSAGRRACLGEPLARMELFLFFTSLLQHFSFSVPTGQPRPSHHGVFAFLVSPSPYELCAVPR", "assay": "Cytochrome P450 family 2 subfamily D member 6 (CYP2D6) small molecule antagonists: luciferase biochemical (cell-free) qHTS assay (AID 1645840)", "details": "P450-Glo CYP2D6 enzyme, luciferin luminescence, 1 h; series mostly up to 57.4 µM; activity change, negative = inhibition: at the top concentration", "how_it_was_run": "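P450-Glo luminescent screen: recombinant CYP2D6 enzyme–proluciferin substrate mix preincubated with compound 10 min at room temperature, then NADPH regeneration added for 1 h at room temperature. Detection reagent added for 20 min; luciferin light read as relative luminescence units.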", "units": {"activity change, negative = inhibition": "%"}, "values": [
      {"smiles": "CCCCc1oc2ccc(NS(C)(=O)=O)cc2c1C(=O)c1ccc(OCCCN(CCCC)CCCC)cc1", "Potency": "2.75 µM (active) and 3.38 µM (active)"},
      {"smiles": "COc1cccc(N(C)C(=S)Oc2ccc3c(c2)CCCC3)n1", "activity change, negative = inhibition": -10.3},
      {"smiles": "CN(C)c1ccc(C(=C2C=CC(=[N+](C)C)C=C2)c2ccc(N(C)C)cc2)cc1", "Potency": "3.09 µM (active)"},
      {"smiles": "Nc1nc(N)nc(-c2cc(Cl)ccc2Cl)n1", "activity change, negative = inhibition": 0.542},
      {"smiles": "CCn1cc(C(=O)O)c(=O)c2cc(F)c(N3CCNCC3)nc21", "activity change, negative = inhibition": 7.99},
      {"smiles": "Cc1noc(NS(=O)(=O)c2ccc(N)cc2)c1C", "activity change, negative = inhibition": 0.807},
      {"smiles": "CC(=O)Oc1ccccc1C(=O)Nc1ncc([N+](=O)[O-])s1", "Potency": "8.71 µM (active)"},
      {"smiles": "CCOCC(O)COc1ccc(NC(=O)CC[S+](C)C)cc1", "note": "(stereo not drawn)", "activity change, negative = inhibition": 10},
      {"smiles": "COc1ccc(C(=O)CC(=O)c2ccc(C(C)(C)C)cc2)cc1", "activity change, negative = inhibition": -18.6},
      {"smiles": "CNNCc1ccc(C(=O)NC(C)C)cc1", "activity change, negative = inhibition": 0.394},
      {"smiles": "COCCCOc1cc(C[C@@H](C[C@H](N)[C@@H](O)C[C@H](C(=O)NCC(C)(C)C(N)=O)C(C)C)C(C)C)ccc1OC", "activity change, negative = inhibition": 8.04},
      {"smiles": "CCCc1cc(C(N)=S)ccn1", "activity change, negative = inhibition": 1.13},
      {"smiles": "Cc1cccc(Nc2ccncc2S(=O)(=O)NC(=O)NC(C)C)c1", "activity change, negative = inhibition": 1.83}
    ]},
    {"target": "Cytochrome P450 2C9 (Homo sapiens) (UniProt P11712)", "sequence (P11712 whole entry, looked up)": "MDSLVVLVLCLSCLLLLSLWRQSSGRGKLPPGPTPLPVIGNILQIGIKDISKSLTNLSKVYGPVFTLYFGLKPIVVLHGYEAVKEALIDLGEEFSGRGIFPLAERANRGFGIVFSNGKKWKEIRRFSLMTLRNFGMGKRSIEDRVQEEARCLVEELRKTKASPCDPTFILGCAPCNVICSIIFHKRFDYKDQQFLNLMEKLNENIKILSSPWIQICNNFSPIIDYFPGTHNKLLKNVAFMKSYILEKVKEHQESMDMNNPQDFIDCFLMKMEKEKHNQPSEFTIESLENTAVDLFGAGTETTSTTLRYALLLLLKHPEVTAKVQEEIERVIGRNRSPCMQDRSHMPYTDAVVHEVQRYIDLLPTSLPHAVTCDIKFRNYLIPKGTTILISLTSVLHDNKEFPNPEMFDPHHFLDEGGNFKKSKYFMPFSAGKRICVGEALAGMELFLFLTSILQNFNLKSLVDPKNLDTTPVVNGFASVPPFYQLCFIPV", "assay": "Cytochrome P450 family 2 subfamily C member 9 (CYP2C9) small molecule antagonists: luciferase biochemical (cell-free) qHTS assay (AID 1645842)", "details": "P450-Glo CYP2C9 enzyme assay, luciferin luminescence; series mostly up to 57.4 µM; activity change, negative = inhibition: at the top concentration", "how_it_was_run": "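Luminescence, after 20 min with luciferin detection reagent, reflected CYP2C9 turnover during a 1 h NADPH-driven reaction at 37C. Enzyme-substrate mix contained 0.4% bovine serum albumin and was preincubated with compound 10 min at room temperature.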", "values": [
      {"smiles": "COc1ccc2cc3[n+](cc2c1OC)CCc1cc2c(cc1-3)OCO2", "activity change, negative = inhibition": "-3.37%"},
      {"smiles": "O=c1cc(O)c(Cl)c[nH]1", "activity change, negative = inhibition": "13.9%"},
      {"smiles": "COc1ccccc1OCC(O)COC(N)=O", "note": "(stereo not drawn)", "activity change, negative = inhibition": "39.1%"},
      {"smiles": "CCN[C@H]1C[C@H](C)S(=O)(=O)c2sc(S(N)(=O)=O)cc21", "activity change, negative = inhibition": "2.46%"},
      {"smiles": "CCC(=O)O[C@]1(C(=O)CCl)[C@@H](C)C[C@H]2[C@@H]3CCC4=CC(=O)C=C[C@]4(C)[C@@]3(F)[C@@H](O)C[C@@]21C", "Potency": "17.4 µM (active)"},
      {"smiles": "CC(C)OC(=O)OCOP(=O)(CO[C@H](C)Cn1cnc2c(N)ncnc21)OCOC(=O)OC(C)C", "activity change, negative = inhibition": "-17.8%"},
      {"smiles": "O=P(O)(O)C(O)(Cc1cccnc1)P(=O)(O)O", "activity change, negative = inhibition": "13.7%"},
      {"smiles": "CC(C)C[C@H](NC(=O)[C@H](CCc1ccccc1)NC(=O)CN1CCOCC1)C(=O)N[C@@H](Cc1ccccc1)C(=O)N[C@@H](CC(C)C)C(=O)[C@@]1(C)CO1", "activity change, negative = inhibition": "2.66%"},
      {"smiles": "CNS(=O)(=O)Cc1ccc2[nH]cc(CCN(C)C)c2c1", "activity change, negative = inhibition": "2.12%"},
      {"smiles": "COc1cnc(NS(=O)(=O)c2ccc(N)cc2)nc1", "activity change, negative = inhibition": "11.6%"},
      {"smiles": "CC(C)Cn1cnc2c(N)nc3ccccc3c21", "activity change, negative = inhibition": "2.02% [at 23.9 µM]"},
      {"smiles": "CO[C@@]12[C@H](COC(N)=O)C3=C(C(=O)C(C)=C(N)C3=O)N1C[C@@H]1N[C@@H]12", "activity change, negative = inhibition": "9.93%"},
      {"smiles": "COc1ccc(-c2ccc3cc(C(=O)O)ccc3c2)cc1C12CC3CC(CC(C3)C1)C2", "activity change, negative = inhibition": "11%"},
      {"smiles": "O=NN(CCCl)C(=O)NC1CCCCC1", "activity change, negative = inhibition": "8.45%"},
      {"smiles": "CC(=O)[C@H]1CC[C@H]2[C@@H]3CC=C4C[C@@H](O)CC[C@]4(C)[C@H]3CC[C@]12C", "activity change, negative = inhibition": "-1.15%"},
      {"smiles": "N[C@@H](C(=O)N[C@@H]1C(=O)N2C(C(=O)O)=C(Cl)CS[C@H]12)c1ccccc1", "activity change, negative = inhibition": "11.4% [at 11.5 µM]"},
      {"smiles": "CCCCc1oc2ccc(NS(C)(=O)=O)cc2c1C(=O)c1ccc(OCCCN(CCCC)CCCC)cc1", "Potency": "12.3 µM (active) and 12 µM (active)"},
      {"smiles": "COc1cccc(N(C)C(=S)Oc2ccc3c(c2)CCCC3)n1", "activity change, negative = inhibition": "-25%"},
      {"smiles": "Nc1nc(N)nc(-c2cc(Cl)ccc2Cl)n1", "activity change, negative = inhibition": "3.74%"},
      {"smiles": "CCn1cc(C(=O)O)c(=O)c2cc(F)c(N3CCNCC3)nc21", "activity change, negative = inhibition": "2.06%"},
      {"smiles": "C#CCN[C@@H]1CCc2ccccc21", "activity change, negative = inhibition": "6.18%"},
      {"smiles": "Cc1noc(NS(=O)(=O)c2ccc(N)cc2)c1C", "activity change, negative = inhibition": "1.76%"},
      {"smiles": "CC(=O)Oc1ccccc1C(=O)Nc1ncc([N+](=O)[O-])s1", "Potency": "2.75 µM (active)"},
      {"smiles": "CCOCC(O)COc1ccc(NC(=O)CC[S+](C)C)cc1", "note": "(stereo not drawn)", "activity change, negative = inhibition": "11.1%"},
      {"smiles": "COc1ccc(C(=O)CC(=O)c2ccc(C(C)(C)C)cc2)cc1", "activity change, negative = inhibition": "-6.31%"},
      {"smiles": "O=S(=O)(c1cccc2cnccc12)N1CCCNCC1", "activity change, negative = inhibition": "-18.1%"},
      {"smiles": "CNNCc1ccc(C(=O)NC(C)C)cc1", "activity change, negative = inhibition": "-11.4%"},
      {"smiles": "COCCCOc1cc(C[C@@H](C[C@H](N)[C@@H](O)C[C@H](C(=O)NCC(C)(C)C(N)=O)C(C)C)C(C)C)ccc1OC", "activity change, negative = inhibition": "2.5%"},
      {"smiles": "CCCc1cc(C(N)=S)ccn1", "activity change, negative = inhibition": "5.82%"},
      {"smiles": "CNC(=O)c1cc(Oc2ccc(NC(=O)Nc3ccc(Cl)c(C(F)(F)F)c3)cc2)ccn1", "Potency": "19.5 µM (active)"}
    ]}
  ]
}
